The record followed here is the supplement of paper PMC6992640.

The subject of one assay is HCI01 (cells of a triple-negative basal-like breast cancer xenograft). Kind of assay: cell viability of combination (% of vehicle); higher = less cytotoxic. The following applies: 1 µM; 72 h; partner dose: 10 nM. The method, then:
(§1)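 PDX cells were treated for 72 h with each drug at 1 µM plus carfilzomib (10 nM; 100 nM for WHIM2). Luciferase viability is expressed as percent of vehicle.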

In another assay the test system is UCD52 (cells of a triple-negative basal-like breast cancer xenograft). The description is as above. The note with it: 1 µM; 72 h; partner dose: 10 nM. The protocol: as §1

Regarding `CCCCCCCCCCCCCCCCOP(=O)([O-])OCC[N+](C)(C)C` [Miltefosine] + CC(C)C[C@H](NC(=O)[C@H](CCc1ccccc1)NC(=O)CN1CCOCC1)C(=O)N[C@@H](Cc1ccccc1)C(=O)N[C@@H](CC(C)C)C(=O)[C@@]1(C)CO1 [Carfilzomib], the entries for the “cell viability of combination” value in the assay with HCI01 and in the assay on UCD52 were 75.2 and 71.6, respectively.
On the same counts, the results for `Cc1nc(Nc2ncc(C(=O)Nc3c(C)cccc3Cl)s2)cc(N2CCN(CCO)CC2)n1` + CC(C)C[C@H](NC(=O)[C@H](CCc1ccccc1)NC(=O)CN1CCOCC1)C(=O)N[C@@H](Cc1ccccc1)C(=O)N[C@@H](CC(C)C)C(=O)[C@@]1(C)CO1 [Carfilzomib] are 61.3 and 32.4.
For `CCCSc1nc(NC2CC2c2ccc(F)c(F)c2)c2nnn(C3CC(OCCO)C(O)C3O)c2n1` (stereo not drawn) [Ticagrelor] + CC(C)C[C@H](NC(=O)[C@H](CCc1ccccc1)NC(=O)CN1CCOCC1)C(=O)N[C@@H](Cc1ccccc1)C(=O)N[C@@H](CC(C)C)C(=O)[C@@]1(C)CO1 [Carfilzomib] the same measures were 95.1 and 54.3.
As for `C=CC(=O)N1CCC(Oc2cc3c(Nc4ccc(Cl)c(Cl)c4F)ncnc3cc2OC)CC1` [Poziotinib] + CC(C)C[C@H](NC(=O)[C@H](CCc1ccccc1)NC(=O)CN1CCOCC1)C(=O)N[C@@H](Cc1ccccc1)C(=O)N[C@@H](CC(C)C)C(=O)[C@@]1(C)CO1 [Carfilzomib], the “cell viability of combination” value with HCI01 came to 52.8; with UCD52 it was 28.9.
For `C#Cc1cccc(Nc2ncnc3cc(OCCOC)c(OCCOC)cc23)c1.Cl` [Erlotinib Hydrochloride] + CC(C)C[C@H](NC(=O)[C@H](CCc1ccccc1)NC(=O)CN1CCOCC1)C(=O)N[C@@H](Cc1ccccc1)C(=O)N[C@@H](CC(C)C)C(=O)[C@@]1(C)CO1 [Carfilzomib] the same measures were 62.6 and 57.4.
On the same counts, the results for `CC(C)COc1ccc(CNC(=O)N(Cc2ccc(F)cc2)C2CCN(C)CC2)cc1` [Pimavanserin] + CC(C)C[C@H](NC(=O)[C@H](CCc1ccccc1)NC(=O)CN1CCOCC1)C(=O)N[C@@H](Cc1ccccc1)C(=O)N[C@@H](CC(C)C)C(=O)[C@@]1(C)CO1 [Carfilzomib] are 76.1 and 62.4.
With `COc1cc2ncnc(Nc3ccc(F)c(Cl)c3)c2cc1NC(=O)C=CCN1CCCCC1` + CC(C)C[C@H](NC(=O)[C@H](CCc1ccccc1)NC(=O)CN1CCOCC1)C(=O)N[C@@H](Cc1ccccc1)C(=O)N[C@@H](CC(C)C)C(=O)[C@@]1(C)CO1 [Carfilzomib], the results for the “cell viability of combination” value in the assay on HCI01 and in the assay on UCD52 were 68.1 and 34.1, respectively.
On the same counts, the results for `COc1ccc(CN2CCN(C(c3ccc(F)cc3)c3ccc(F)cc3)CC2)c(OC)c1OC.Cl.Cl` [Lomerizine HCl] + CC(C)C[C@H](NC(=O)[C@H](CCc1ccccc1)NC(=O)CN1CCOCC1)C(=O)N[C@@H](Cc1ccccc1)C(=O)N[C@@H](CC(C)C)C(=O)[C@@]1(C)CO1 [Carfilzomib] are 91.1 and 57.7.
On the same counts, the results for `COc1cc2c(Oc3ccc4[nH]c(C)cc4c3F)ncnc2cc1OCCCN1CCCC1` [Cediranib (AZD217)] + CC(C)C[C@H](NC(=O)[C@H](CCc1ccccc1)NC(=O)CN1CCOCC1)C(=O)N[C@@H](Cc1ccccc1)C(=O)N[C@@H](CC(C)C)C(=O)[C@@]1(C)CO1 [Carfilzomib] are 80.6 and 31.6.
On the same counts, the results for `CN(C(=O)CN(CCO)CC(=O)N(C)C(C)(C)Cc1ccccc1)C(C)(C)Cc1ccccc1` [Oxethazaine] + CC(C)C[C@H](NC(=O)[C@H](CCc1ccccc1)NC(=O)CN1CCOCC1)C(=O)N[C@@H](Cc1ccccc1)C(=O)N[C@@H](CC(C)C)C(=O)[C@@]1(C)CO1 [Carfilzomib] are 70.7 and 66.5.
Consider `CC(C)c1nc(N(C)S(C)(=O)=O)nc(-c2ccc(F)cc2)c1C=CC(O)CC(O)CC(=O)[O-].CC(C)c1nc(N(C)S(C)(=O)=O)nc(-c2ccc(F)cc2)c1C=CC(O)CC(O)CC(=O)[O-].[Ca+2]` (stereo not drawn) [Rosuvastatin Calcium] + CC(C)C[C@H](NC(=O)[C@H](CCc1ccccc1)NC(=O)CN1CCOCC1)C(=O)N[C@@H](Cc1ccccc1)C(=O)N[C@@H](CC(C)C)C(=O)[C@@]1(C)CO1 [Carfilzomib], for which the “cell viability of combination” value with HCI01 was determined as 80.8; in the assay on UCD52, 67.7.
For `COc1ccc(C[C@H](N)C(=O)N[C@@H]2[C@H](O)[C@H](n3cnc4c(N(C)C)ncnc43)O[C@@H]2CO)cc1.Cl.Cl` [Puromycin dihydrochloride] + CC(C)C[C@H](NC(=O)[C@H](CCc1ccccc1)NC(=O)CN1CCOCC1)C(=O)N[C@@H](Cc1ccccc1)C(=O)N[C@@H](CC(C)C)C(=O)[C@@]1(C)CO1 [Carfilzomib] the same measures were 76.4 and 13.8.
On the same counts, the results for `COc1ncc(-c2ccc3nccc(-c4ccnnc4)c3c2)cc1NS(=O)(=O)c1ccc(F)cc1F` + CC(C)C[C@H](NC(=O)[C@H](CCc1ccccc1)NC(=O)CN1CCOCC1)C(=O)N[C@@H](Cc1ccccc1)C(=O)N[C@@H](CC(C)C)C(=O)[C@@]1(C)CO1 [Carfilzomib] are 37.6 and 17.6.
In the case of `COc1cc(C(=O)NS(=O)(=O)c2ccccc2C)ccc1Cc1cn(C)c2ccc(NC(=O)OC3CCCC3)cc12` [Zafirlukast] + CC(C)C[C@H](NC(=O)[C@H](CCc1ccccc1)NC(=O)CN1CCOCC1)C(=O)N[C@@H](Cc1ccccc1)C(=O)N[C@@H](CC(C)C)C(=O)[C@@]1(C)CO1 [Carfilzomib], the “cell viability of combination” value in the assay on HCI01 came to 83.2; in the assay on UCD52 it was 65.
For `Cc1c(C(=O)NN2CCCCC2)nn(-c2ccc(Cl)cc2Cl)c1-c1ccc(Cl)cc1` [Rimonabant] + CC(C)C[C@H](NC(=O)[C@H](CCc1ccccc1)NC(=O)CN1CCOCC1)C(=O)N[C@@H](Cc1ccccc1)C(=O)N[C@@H](CC(C)C)C(=O)[C@@]1(C)CO1 [Carfilzomib] the same measures were 78.4 and 63.
On the same counts, the results for `CC(C)(C)Cn1c(N)nc2ccc(-c3[nH]c(C(C)(C)C)nc3-c3ccc(F)cc3)nc21.CS(=O)(=O)O.CS(=O)(=O)O` + CC(C)C[C@H](NC(=O)[C@H](CCc1ccccc1)NC(=O)CN1CCOCC1)C(=O)N[C@@H](Cc1ccccc1)C(=O)N[C@@H](CC(C)C)C(=O)[C@@]1(C)CO1 [Carfilzomib] are 61.9 and 29.3.
For `CNCCCC12CCC(c3ccccc31)c1ccccc12.Cl` [Maprotiline HCl] + CC(C)C[C@H](NC(=O)[C@H](CCc1ccccc1)NC(=O)CN1CCOCC1)C(=O)N[C@@H](Cc1ccccc1)C(=O)N[C@@H](CC(C)C)C(=O)[C@@]1(C)CO1 [Carfilzomib] the same measures were 76.5 and 55.5.
As to `CC1(C)CCC(c2ccc(Cl)cc2)=C(CN2CCN(c3ccc(C(=O)NS(=O)(=O)c4ccc(NC(CCN5CCOCC5)CSc5ccccc5)c(S(=O)(=O)C(F)(F)F)c4)cc3)CC2)C1` (stereo not drawn) [ABT-263 (Navitoclax)] + CC(C)C[C@H](NC(=O)[C@H](CCc1ccccc1)NC(=O)CN1CCOCC1)C(=O)N[C@@H](Cc1ccccc1)C(=O)N[C@@H](CC(C)C)C(=O)[C@@]1(C)CO1 [Carfilzomib], the figures for the “cell viability of combination” value in the assay on HCI01 and with UCD52 were 47 and 31.8, respectively.
As to `COc1ccccc1OCCNCC(O)COc1cccc2[nH]c3ccccc3c12` (stereo not drawn) [Carvedilol] + CC(C)C[C@H](NC(=O)[C@H](CCc1ccccc1)NC(=O)CN1CCOCC1)C(=O)N[C@@H](Cc1ccccc1)C(=O)N[C@@H](CC(C)C)C(=O)[C@@]1(C)CO1 [Carfilzomib], the “cell viability of combination” value in the assay with HCI01 turned out to be 76.8; in the assay on UCD52 it was 61.4.
For `CC(C)CC(NC(=O)CNC(=O)c1cc(Cl)ccc1Cl)B(O)O` (stereo not drawn) + CC(C)C[C@H](NC(=O)[C@H](CCc1ccccc1)NC(=O)CN1CCOCC1)C(=O)N[C@@H](Cc1ccccc1)C(=O)N[C@@H](CC(C)C)C(=O)[C@@]1(C)CO1 [Carfilzomib] the same measures were 43.7 and 19.8.
On the same counts, the results for `CCN(CC)CCNC(=O)c1c(C)[nH]c(C=C2C(=O)Nc3ccc(F)cc32)c1C.O=C(O)CC(O)C(=O)O` [Sunitinib malate] + CC(C)C[C@H](NC(=O)[C@H](CCc1ccccc1)NC(=O)CN1CCOCC1)C(=O)N[C@@H](Cc1ccccc1)C(=O)N[C@@H](CC(C)C)C(=O)[C@@]1(C)CO1 [Carfilzomib] are 67.2 and 61.5.
For `Cc1cccc(CN2CCN(C(c3ccccc3)c3ccc(Cl)cc3)CC2)c1.Cl.Cl` (stereo not drawn) [Meclizine 2HCl] + CC(C)C[C@H](NC(=O)[C@H](CCc1ccccc1)NC(=O)CN1CCOCC1)C(=O)N[C@@H](Cc1ccccc1)C(=O)N[C@@H](CC(C)C)C(=O)[C@@]1(C)CO1 [Carfilzomib] the same measures were 105 and 57.2.
Turning to `CNC(=O)c1cc(Oc2ccc(NC(=O)Nc3ccc(Cl)c(C(F)(F)F)c3)cc2)ccn1` [Sorafenib] + CC(C)C[C@H](NC(=O)[C@H](CCc1ccccc1)NC(=O)CN1CCOCC1)C(=O)N[C@@H](Cc1ccccc1)C(=O)N[C@@H](CC(C)C)C(=O)[C@@]1(C)CO1 [Carfilzomib], the “cell viability of combination” value stood at 69 with HCI01 and 49 in the assay with UCD52.
As for `COc1cc2nccc(Oc3ccc(NC(=O)Nc4cc(C)on4)c(Cl)c3)c2cc1OC` [Tivozanib (AV-951)] + CC(C)C[C@H](NC(=O)[C@H](CCc1ccccc1)NC(=O)CN1CCOCC1)C(=O)N[C@@H](Cc1ccccc1)C(=O)N[C@@H](CC(C)C)C(=O)[C@@]1(C)CO1 [Carfilzomib], the figures for the “cell viability of combination” value with HCI01 and with UCD52 were 97.5 and 48.9, respectively.
